Structures are written as SMILES. Several values for one entry are separate records, joined by “and”; a condition that tells them apart may be missing. Equal entries are not always repeated. This is part of a sample that, as a whole, favours compounds with a hit. Of some 79,000 tested, about 15% had one in any assay. Unmarked numbers belong to inactive results. Activity calls are given as the source filed them. Cut-off read from the data, not from the text of the source: active = growth inhibition above about 70%; inactive = the rest.

Growth inhibition data for 39 compounds are collected here from PubChem BioAssay (NCI).

The nature of test [1]: NCI Yeast Anticancer Drug Screen. Data for the rad50 strain (AID 155).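 Note: 0% = growth of vehicle-only cultures of the same strain.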 To be noted: S. cerevisiae rad50 strain growth inhibition; at 50.0 µM; hits give high values. The method, boiled down: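 Vehicle-treated cultures provide the reference for the growth inhibition reported for compound-exposed, repair-deficient yeast.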
A short description of test [2]: NCI Yeast Anticancer Drug Screen. Data for the mec2-1 strain (AID 157). As to conditions: S. cerevisiae mec2-1 strain, at 50.0 µM, hits give high values. In outline: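 Each compound was tested on mec2-1 yeast, a strain altered in DNA damage repair or cell cycle control. Growth inhibition is reported relative to vehicle.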
Test [3] can be described thus: NCI Yeast Anticancer Drug Screen. Data for the sgs1 mgt1 strain (AID 161).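 Note: 0% = growth of cultures given vehicle only.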 As to conditions: S. cerevisiae sgs1 mgt1 strain, at 50.0 µM, hits give high values. In outline:
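Inhibition of yeast growth, normalised to vehicle-treated controls, is reported for a strain bearing genetic alterations in DNA damage repair.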

Test [4] can be described thus: NCI Yeast Anticancer Drug Screen. Data for the cln2 rad14 strain (AID 165).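 Note: 0% = growth equal to vehicle treated cultures.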 As to conditions: S. cerevisiae cln2 rad14 strain, at 50.0 µM, hits give high values. In outline:
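Test compounds were added to cln2 rad14 yeast cultures; inhibition of growth was then determined by comparison with vehicle treatment.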

The nature of test [5]: NCI Yeast Anticancer Drug Screen. Data for the bub3 strain (AID 167). As to conditions: S. cerevisiae bub3 mutant strain, at 50.0 µM, hits give high values. In outline:
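Mutant yeast screening strain plus compound; vehicle-treated cultures serve as the 0% inhibition reference.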

Test [6] is described as follows: NCI Yeast Anticancer Drug Screen. Data for the mlh1 rad18 strain (AID 175). To be noted: S. cerevisiae mlh1 rad18 strain growth inhibition; at 50.0 µM; hits give high values. The method, boiled down:
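Inhibition values reflect reduced growth of mutant yeast versus vehicle-treated controls following compound exposure; the mutations affect DNA damage repair.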

Consider `NC(N)=N/N=C/c1c[nH]c2ccccc12`, for which the growth inhibition in test [1] is -5.4%; in test [2], -14.2%; in test [3] it was -18%; in test [4], 4.8%; in test [5] it was -10.1%; in test [6] it was -25.1%.
As for `CCOC(CBr)OCC`, the growth inhibition is 14.4% in test [1]; -4.75% in test [2]; 0.45% in test [3]; -25.7% in test [4]; 7.55% in test [5]; 20.8% in test [6].
`O=C([O-])CN(CCN(CC(=O)[O-])CC(=O)O)CC(=O)O.[Fe+5].[Na+]`: the growth inhibition is -12.6% in test [1]; -13.3% in test [2]; 0.35% in test [3]; -35.8% in test [4]; -2.85% in test [5]; -8.4% in test [6].
For `O=C1CCN2CCCC1C2` (centres undefined), the growth inhibition is -18.9% in test [1]; -21.3% in test [2]; -18.8% in test [3]; -4.15% in test [4]; -16.6% in test [5]; -43.8% in test [6].
Take `CO[C@H]1C=C[C@@]23c4cc5c(cc4CO[C@]2(O)CN(C)[C@H]3C1)OCO5`: the growth inhibition in test [1] was -16.2%; in test [2], -1.35%; in test [3], -10.8%; in test [4] it was -1.35%; in test [5], 1.8%; in test [6], -41%.
Regarding `NNC(=O)c1ccc(O)cc1`, the growth inhibition in test [1] is 1.15%; in test [2] it was -2.65%; in test [3], -13.3%; in test [4] it was -17.4%; in test [5] it was -0.05%; in test [6] it was 18.2%.
In the case of `COC1/C=C/C=C(/C)Cc2cc(O)c(Cl)c(c2)N(C)C(=O)CC(OC(=O)C(C)C)C2(C)OC2C(C)C2CC1(O)NC(=O)O2` (centres undefined), the growth inhibition is -9.05% in test [1]; -11.2% in test [2]; -15.8% in test [3]; -9.15% in test [4]; -6.2% in test [5]; -53% in test [6].
For `COc1ccc(C(=O)O)cc1OC`, the growth inhibition was -0.25% in test [1]; 9.45% in test [2]; -18.8% in test [3]; 7.4% in test [4]; -9.5% in test [5]; 5% in test [6].
`COc1ccc2c(c1O)C1=CC(=O)CCC13CCN(C)C3C2` (centres undefined): the growth inhibition was -5.6% and 4.1% in test [1]; -6.65% and -22.6% in test [2]; 8.05% and 18.8% in test [3]; 3% and 8.05% in test [4]; 8.1% and 2.4% in test [5]; 1.4% and 0.55% in test [6].
`N#CC(C#N)=Cc1ccc(Cl)cc1`: the growth inhibition was 13.6% and 9.25% in test [1]; -2.05% and -21.4% in test [2]; 8.5% and 19.9% in test [3]; 3.45% and -9.95% in test [4]; -8.1% and 0.15% in test [5]; 20.7% and 20.1% in test [6].
For `O=C(Nc1ccc([As](=O)(O)O)cc1)Nc1cccc(Cl)c1Cl`, the growth inhibition in test [1] was 37.9%; in test [2], 36.3%; in test [3], -8%; in test [4] it was 0.3%; in test [5] it was 44.1%; in test [6], 34.9%.
Consider `Cc1ccc(N)c(C)c1`, for which the growth inhibition in test [1] is -2.05%; in test [2] it was -5.65%; in test [3], -1.5%; in test [4], -3.8%; in test [5] it was 3.2%; in test [6], -13.2%.
Take `COC(=O)c1cccc2cc3cccc[n+]3cc12`: the growth inhibition in test [1] is 3.7%; in test [2] it was -5.5%; in test [3], -9.3%; in test [4], -35.3%; in test [5], -1.05%; in test [6] it was 0.75%.
Regarding `CN1CNC2C(=O)CCC2c2ccccc21` (centres undefined), the growth inhibition was -12.2% in test [1]; -39.8% in test [2]; -21.3% in test [3]; -7.4% in test [4]; -28.9% in test [5]; -9.1% in test [6].
For `CC(C)(NC1=NCCO1)c1ccccc1`, the growth inhibition is -4.95% in test [1]; -16.9% in test [2]; -7.65% in test [3]; 5.5% in test [4]; -13.7% in test [5]; 62% in test [6].
As for `CNC(=O)Oc1cccc(N=CN(C)C)c1`, the growth inhibition was 7.65% in test [1]; 1.05% in test [2]; 0% in test [3]; 9.9% in test [4]; -20.4% in test [5]; 16.7% in test [6].
`C[P+](C)(C)C`: the growth inhibition in test [1] was 15.6% and -6.8%; in test [2] it was -17.2% and 7.3%; in test [3], -6.6% and 1.45%; in test [4], 1.4% and -5.8%; in test [5], 12% and -17.4%; in test [6] it was -26.9% and -6.85%.
With `O=C(c1ccccc1)C1C(C(=O)c2ccccc2)N1C1CCCCC1` (centres undefined), the growth inhibition in test [1] was 81.8% (active); in test [2], 32%; in test [3] it was 14.8%; in test [4] it was 2.3%; in test [5], 84.5% (active); in test [6] it was 80.8% (active).
In the case of `C/C=C/CC1(c2ccccc2)C(=O)NC(=S)NC1=O`, the growth inhibition in test [1] is 10.2%; in test [2], -15%; in test [3], 6.3%; in test [4], -42.3%; in test [5], -6%; in test [6], 5.9%.
With `CC1CCC(OC(=O)CCl)CC1` (centres undefined), the growth inhibition in test [1] is 18.1%; in test [2], 19.4%; in test [3] it was 13.3%; in test [4] it was 7.45%; in test [5], 8.95%; in test [6] it was -8.75%.
Take `CCc1ccc(OP(=O)(Oc2cc(C)cc(C)c2)Oc2cc(C)cc(C)c2)cc1`: the growth inhibition in test [1] was -27.9%; in test [2], -12.9%; in test [3] it was -16.1%; in test [4], 3.45%; in test [5] it was 1.55%; in test [6], -15.9%.
On to `CCCCCCCCCCC[CH2][Hg][CH2]CCCCCCCCCCC`, for which the growth inhibition in test [1] was 9.8%; in test [2] it was -1.05%; in test [3], 4%; in test [4] it was -4.65%; in test [5] it was 4.55%; in test [6], -4.3%.
As for `NC(=O)c1c([N+](=O)[O-])ccc(N(CCCl)CCCl)c1[N+](=O)[O-]`, the growth inhibition in test [1] was -5.1%; in test [2], 1.25%; in test [3], -12.9%; in test [4], 4.75%; in test [5] it was -5%; in test [6] it was -6.05%.
`O=NN1CCCC1C(=O)O` (centres undefined): the growth inhibition in test [1] is -10.8% and 0.75%; in test [2], -16.6% and -11.8%; in test [3], -14.2% and -12%; in test [4], 10.1% and 3.9%; in test [5], 3.45% and 1.65%; in test [6], -14% and -2.15%.
Turning to `CN1CN(c2ccccc2)C2(CCN(CCCSc3ccccc3NC(=O)/C=C/c3ccccc3)CC2)C1=O`, the growth inhibition is 20% in test [1]; -3.95% in test [2]; 18.8% in test [3]; 18.9% in test [4]; 41.3% in test [5]; 34.2% in test [6].
`O=C1/C(=C\c2ccccc2)N2CCC1CC2`: the growth inhibition is 4.2% in test [1]; -18.1% in test [2]; -1.65% in test [3]; -70.6% in test [4]; -18.1% in test [5]; -20.6% in test [6].
For `O=C(Nc1cc(S(=O)(=O)F)ccc1Cl)Oc1ccc([N+](=O)[O-])cc1`, the growth inhibition was 17.4% in test [1]; 53.2% in test [2]; 38.3% in test [3]; 11.3% in test [4]; 20.1% in test [5]; 32.5% in test [6].
In the case of `O=C(NC(Cc1ccccc1)C(=O)N(CCCl)CCCl)c1ccccc1` (centres undefined), the growth inhibition in test [1] is -5.15%; in test [2] it was -17.5%; in test [3] it was 16.7%; in test [4], 4.1%; in test [5], -13.7%; in test [6], 23.4%.
Take `COc1ccc([As]=O)cc1[N+](=O)[O-]` (centres undefined): the growth inhibition is 13.2% in test [1]; 1.15% in test [2]; 11.1% in test [3]; 14.2% in test [4]; -19% in test [5]; 8.2% in test [6].
`C=CCC1(CC=C)C(=O)N(C)C(=O)N(C)C1=O`: the growth inhibition is 7.25% in test [1]; 13.7% in test [2]; -6.75% in test [3]; 8.45% in test [4]; 5.2% in test [5]; -6.95% in test [6].
For the compound `C=C1C(=O)OC2CC3(C)OC3CC/C(C)=C/C(OC(C)=O)C12` (centres undefined), the growth inhibition in test [1] is 27.1%; in test [2] it was 37.4%; in test [3], 29.6%; in test [4] it was 21.1%; in test [5], 45.1%; in test [6] it was 38%.
Consider `COc1cc(C(CN)N(C)C)cc(OC)c1OC` (centres undefined), for which the growth inhibition in test [1] was -42.6%; in test [2], -48.7%; in test [3] it was -14.9%; in test [4], 14.4%; in test [5], -0.9%; in test [6], -8.65%.
As for `N.N.O=P([O-])([O-])CN(CP(=O)([O-])[O-])CP(=O)([O-])[O-].[Pt+2]`, the growth inhibition is -4.25% in test [1]; -9.8% in test [2]; -11.1% in test [3]; -12.9% in test [4]; 1.15% in test [5]; -23.1% in test [6].
`N#C[S-].N#C[S-].[Au+3].[Au+3].[CH3-].[CH3-].[CH3-].[CH3-]`: the growth inhibition in test [1] was 51.4%; in test [2], 11%; in test [3] it was 61.5%; in test [4], 33.4%; in test [5] it was 12.5%; in test [6], 53.5%.
Consider `S=P(c1ccccc1)(N1CCOCC1)N1CCOCC1`, for which the growth inhibition in test [1] is 7.8%; in test [2], -9.85%; in test [3], 7.65%; in test [4], -16.4%; in test [5], 13.4%; in test [6], -1.9%.
For the compound `CCCCc1ccc(N=C(N)N)cc1`, the growth inhibition in test [1] is 25.6%; in test [2], 9.35%; in test [3] it was 19.4%; in test [4], 8.3%; in test [5], 12.2%; in test [6], -1.95%.
Take `C[N+](C)(C)CC1CCCCC1=O` (centres undefined): the growth inhibition in test [1] is 24.1%; in test [2] it was 11.6%; in test [3], 17.9%; in test [4], 21.8%; in test [5], 11.7%; in test [6] it was 44.5%.
Regarding `O=c1cc(O)c1=O`, the growth inhibition is 23.2% in test [1]; 18% in test [2]; -6.05% in test [3]; 14.9% in test [4]; 16.8% in test [5]; 31.9% in test [6].
Consider `CCOC(=O)C1=C(C)N2CCCOC2(C)C(C(=O)OC)C1c1cccc([N+](=O)[O-])c1` (centres undefined), for which the growth inhibition was 38% in test [1]; 10.8% in test [2]; -6.5% in test [3]; 18.5% in test [4]; -34.6% in test [5]; 27.8% in test [6].
